Consider nine molecules from PubChem BioAssay (NCI).

The structures appear in SMILES notation. About 79,000 compounds went through this panel and 15% of them were active in at least one assay; those are over-represented in the sample as a whole. A number with no mark means an inactive call. The source made the active and inactive calls. Rule as the data show it: active = growth inhibition above about 70%; inactive = the rest.

Experiment [1] in a line: NCI Yeast Anticancer Drug Screen. Data for the rad50 strain (AID 155).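 Also: 0% = growth of vehicle-only cultures of the same strain.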 The note with it: S. cerevisiae rad50 strain growth inhibition, hits give high values. A digest of the protocol:
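DNA repair mutant yeast, compound exposure, growth read-out; inhibition is taken relative to vehicle.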

Experiment [2] is described as follows: NCI Yeast Anticancer Drug Screen. Data for the mec2-1 strain (AID 157). The note with it: S. cerevisiae mec2-1 strain, hits give high values. A digest of the protocol: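 Using mec2-1 yeast: add compound, measure growth, express inhibition versus vehicle-treated cultures.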
A short description of experiment [3]: NCI Yeast Anticancer Drug Screen. Data for the sgs1 mgt1 strain (AID 161).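 Also: 0% = growth of cultures given vehicle only.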 Particulars: S. cerevisiae sgs1 mgt1 strain, hits give high values. A digest of the protocol: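 Percent growth inhibition was derived by comparing compound-exposed mutant yeast with vehicle-exposed cultures. The strain carries alterations in DNA damage repair.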
Experiment [4] in a line: NCI Yeast Anticancer Drug Screen. Data for the cln2 rad14 strain (AID 165).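 Also: 0% = growth equal to vehicle treated cultures.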 The note with it: S. cerevisiae cln2 rad14 strain, hits give high values. The method in brief: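 Yeast strain cln2 rad14, bearing defects in cell cycle control and DNA repair, serves as the test system; values reflect growth inhibition compared with vehicle.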
Experiment [5] in a line: NCI Yeast Anticancer Drug Screen. Data for the bub3 strain (AID 167). Particulars: S. cerevisiae bub3 mutant strain, hits give high values. A digest of the protocol: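 In this screen, a yeast mutant lacking normal mitotic checkpoint function is challenged with compound. Relative growth versus vehicle gives the inhibition value.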
The nature of experiment [6]: NCI Yeast Anticancer Drug Screen. Data for the mlh1 rad18 strain (AID 175). Particulars: S. cerevisiae mlh1 rad18 strain growth inhibition, hits give high values. A digest of the protocol:
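Steps: expose repair-defective yeast to compound; measure growth; express inhibition against vehicle-treated controls.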

Where [7] appears, read: at 5.0 µM (retest, dose inferred, filed as 0.5).
Setting [8] is: at 50.0 µM (retest, dose inferred, filed as 5.0).

Consider `O=[N+]([O-])c1ccc(SC(=S)N2CCCCC2)c([N+](=O)[O-])c1`, for which the growth inhibition is 21% in experiment [1] (setting [7]); 98% (active) in experiment [1] (setting [8]); 98.4% (active) in experiment [1] (at 50.0 µM); 16% in experiment [2] (setting [7]); 98% (active) in experiment [2] (setting [8]); 99% (active) in experiment [2] (at 50.0 µM). For the same molecule, the growth inhibition in experiment [3] (setting [7]) was 15%; in experiment [3] (setting [8]), 99% (active); in experiment [3] (at 50.0 µM), 99.2% (active); in experiment [4] (setting [7]) it was 0%; in experiment [4] (setting [8]), 92% (active); in experiment [4] (at 50.0 µM), 98.4% (active). Moreover, the growth inhibition is 10% in experiment [5] (setting [7]); 98% (active) in experiment [5] (setting [8]); 98.8% (active) in experiment [5] (at 50.0 µM); 21% in experiment [6] (setting [7]); 98% (active) in experiment [6] (setting [8]); 98.9% (active) in experiment [6] (at 50.0 µM).
For the molecule `CCCCCCCCCCCCOC(=O)CC1CC(C(C)=O)C1(C)C` (configuration not stated), the growth inhibition in experiment [1] (setting [7]) is 2%; in experiment [1] (setting [8]), -9%; in experiment [1] (at 50.0 µM), 18.5%; in experiment [2] (setting [7]), 0%; in experiment [2] (setting [8]), -7%; in experiment [2] (at 50.0 µM), -20.8%. For the same molecule, the growth inhibition in experiment [3] (setting [7]) was 0%; in experiment [3] (setting [8]), -7%; in experiment [3] (at 50.0 µM) it was 24.1%; in experiment [4] (setting [7]), 1%; in experiment [4] (setting [8]), -8%; in experiment [4] (at 50.0 µM) it was 84.3% (active). The growth inhibition is -3% in experiment [5] (setting [7]); -13% in experiment [5] (setting [8]); 11.2% in experiment [5] (at 50.0 µM); 25% in experiment [6] (setting [7]); -4% in experiment [6] (setting [8]); 41.2% in experiment [6] (at 50.0 µM).
For the molecule `Cn1c(=O)c2c(O)c(-c3ccccc3)c(=O)n3c4ccccc4n(c1=O)c23`, the growth inhibition in experiment [1] (setting [7]) was 19%; in experiment [1] (setting [8]), 48%; in experiment [1] (at 50.0 µM) it was 51.3%; in experiment [2] (setting [7]), 21%; in experiment [2] (setting [8]), 51%; in experiment [2] (at 50.0 µM), 27.6%. Moreover, the growth inhibition in experiment [3] (setting [7]) is 28%; in experiment [3] (setting [8]), 68%; in experiment [3] (at 50.0 µM), 64.5%; in experiment [4] (setting [7]) it was 7%; in experiment [4] (setting [8]), 34%; in experiment [4] (at 50.0 µM), 19.7%. The growth inhibition in experiment [5] (setting [7]) was 10%; in experiment [5] (setting [8]), 30%; in experiment [5] (at 50.0 µM) it was 25.9%; in experiment [6] (setting [7]), 18%; in experiment [6] (setting [8]), 59%; in experiment [6] (at 50.0 µM) it was 50.1%.
Take `CCOC(=O)N1CCN(C(=S)N/N=C(\C)c2ncccn2)CC1`: the growth inhibition in experiment [1] (setting [7]) is 4%; in experiment [1] (setting [8]), 99% (active); in experiment [1] (at 50.0 µM), 99.4% (active); in experiment [2] (setting [7]), 9%; in experiment [2] (setting [8]), 99% (active); in experiment [2] (at 50.0 µM), 99.7% (active). Further, the growth inhibition in experiment [3] (setting [7]) is -5%; in experiment [3] (setting [8]), 99% (active); in experiment [3] (at 50.0 µM), 99.4% (active); in experiment [4] (setting [7]), -40%; in experiment [4] (setting [8]), 99% (active); in experiment [4] (at 50.0 µM), 99.1% (active). Moreover, the growth inhibition in experiment [5] (setting [7]) was -22%; in experiment [5] (setting [8]) it was 99% (active); in experiment [5] (at 50.0 µM) it was 99.5% (active); in experiment [6] (setting [7]), -4%; in experiment [6] (setting [8]) it was 99% (active); in experiment [6] (at 50.0 µM), 99.2% (active).
For the molecule `Cc1ccc(S(=O)(=O)CC2COC(CS(=O)(=O)c3ccc(C)cc3)CO2)cc1` (configuration not stated), the growth inhibition is 2% in experiment [1] (setting [7]); 3% in experiment [1] (setting [8]); -14.7% in experiment [1] (at 50.0 µM); 1% in experiment [2] (setting [7]); 6% in experiment [2] (setting [8]); 33.7% in experiment [2] (at 50.0 µM). The growth inhibition was 10% in experiment [3] (setting [7]); -6% in experiment [3] (setting [8]); 3% in experiment [3] (at 50.0 µM); 8% in experiment [4] (setting [7]); 5% in experiment [4] (setting [8]); 33.1% in experiment [4] (at 50.0 µM). For the same molecule, the growth inhibition was 2% in experiment [5] (setting [7]); 11% in experiment [5] (setting [8]); 66.4% in experiment [5] (at 50.0 µM); -2% in experiment [6] (setting [7]); 1% in experiment [6] (setting [8]); 28.8% in experiment [6] (at 50.0 µM).
On to `Clc1cc(Cl)c2cc3cccc[n+]3cc2c1Cl`, for which the growth inhibition in experiment [1] (setting [7]) is 0%; in experiment [1] (setting [8]) it was 19%; in experiment [1] (at 50.0 µM), 90.2% (active); in experiment [2] (setting [7]) it was -11%; in experiment [2] (setting [8]), 33%; in experiment [2] (at 50.0 µM), 93.5% (active). Moreover, the growth inhibition was 2% in experiment [3] (setting [7]); -18% in experiment [3] (setting [8]); 79.2% (active) in experiment [3] (at 50.0 µM); 4% in experiment [4] (setting [7]); 31% in experiment [4] (setting [8]); 54.2% in experiment [4] (at 50.0 µM). Also, the growth inhibition in experiment [5] (setting [7]) is -12%; in experiment [5] (setting [8]) it was 49%; in experiment [5] (at 50.0 µM) it was 87.8% (active); in experiment [6] (setting [7]) it was -14%; in experiment [6] (setting [8]) it was 55%; in experiment [6] (at 50.0 µM) it was 96.1% (active).
As for `COC(=O)[C@]1(C)CCCC2(C)C3=C(CCC21)CC1(CC3)SCCS1` (some centres not stated), the growth inhibition was 12% in experiment [1] (setting [7]); 92% (active) in experiment [1] (setting [8]); 85.4% (active) in experiment [1] (at 50.0 µM); 41% in experiment [2] (setting [7]); 94% (active) in experiment [2] (setting [8]); 91.3% (active) in experiment [2] (at 50.0 µM). Also, the growth inhibition in experiment [3] (setting [7]) was 29%; in experiment [3] (setting [8]) it was 93% (active); in experiment [3] (at 50.0 µM), 87.6% (active); in experiment [4] (setting [7]) it was 46%; in experiment [4] (setting [8]), 96% (active); in experiment [4] (at 50.0 µM), 86.4% (active). Further, the growth inhibition in experiment [5] (setting [7]) was 56%; in experiment [5] (setting [8]), 95% (active); in experiment [5] (at 50.0 µM) it was 86.5% (active); in experiment [6] (setting [7]) it was 18%; in experiment [6] (setting [8]), 95% (active); in experiment [6] (at 50.0 µM), 85.7% (active).
Regarding `COc1cccc(C2c3cc4c(cc3OC(NNc3ccccc3)C2C)OCO4)c1O` (configuration not stated), the growth inhibition in experiment [1] (setting [7]) was -8%; in experiment [1] (setting [8]), 88% (active); in experiment [1] (at 50.0 µM), 94% (active); in experiment [2] (setting [7]), -5%; in experiment [2] (setting [8]), 79% (active); in experiment [2] (at 50.0 µM) it was 95.3% (active). Moreover, the growth inhibition is 1% in experiment [3] (setting [7]); 93% (active) in experiment [3] (setting [8]); 95.8% (active) in experiment [3] (at 50.0 µM); 19% in experiment [4] (setting [7]); 88% (active) in experiment [4] (setting [8]); 94.2% (active) in experiment [4] (at 50.0 µM). For the same molecule, the growth inhibition in experiment [5] (setting [7]) is -8%; in experiment [5] (setting [8]), 97% (active); in experiment [5] (at 50.0 µM) it was 96.8% (active); in experiment [6] (setting [7]) it was 27%; in experiment [6] (setting [8]) it was 91% (active); in experiment [6] (at 50.0 µM) it was 95.7% (active).
Regarding `Clc1ccccc1/C=C/c1ccccn1`, the growth inhibition in experiment [1] (setting [7]) was -8%; in experiment [1] (setting [8]), 4%; in experiment [1] (at 50.0 µM), 41.2%; in experiment [2] (setting [7]), -6%; in experiment [2] (setting [8]) it was -16%; in experiment [2] (at 50.0 µM), 30.7%. Besides, the growth inhibition in experiment [3] (setting [7]) is -8%; in experiment [3] (setting [8]), 1%; in experiment [3] (at 50.0 µM) it was 74.7% (active); in experiment [4] (setting [7]), -9%; in experiment [4] (setting [8]) it was -16%; in experiment [4] (at 50.0 µM), 16.2%. Also, the growth inhibition is -3% in experiment [5] (setting [7]); 30% in experiment [5] (setting [8]); 67.5% in experiment [5] (at 50.0 µM); -7% in experiment [6] (setting [7]); -6% in experiment [6] (setting [8]); 71.8% (active) in experiment [6] (at 50.0 µM).
